Pf Dd2 inh: inhibitors of Plasmodium falciparum Dd2 growth | 2.3% of 94,000 active | P. falciparum Dd2 growth, SYBR Green, 72 h; stronger effect = lower value | activity change, % at 10 µM; in the data active = activity change below about -80%; inconclusive = no clear call, values can overlap the other calls
C diff growth: blocks growth of Clostridium difficile. growth activity, negative = inhibition, % at 16 µg/mL (by protocol). Clostridium difficile clinical isolate growth, OD600, 24 h; stronger effect = lower value. 0.25% of 86,000 active;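 active = mean growth activity at or below -80% and every replicate also at or below -80%; inconclusive = mean at or below -80% but some replicate above -80%; inactive = mean growth activity above -80%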
T cruzi growth-1: inhibitors of T. cruzi proliferation; 5.9% of 77,000 active; T. cruzi beta-gal in NIH3T3, GalScreen luminescence, 90 h; inhibition, % at 8.34 µM;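 active = mean inhibition above about 93%, with at least 55% of replicates each passing it, limit read from the data, passing the limit was not always enough; inconclusive = only one of those two conditions holds; inactive = neither condition holds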
T cruzi growth-2: Trypanosoma cruzi proliferation inhibition. shares compounds with T cruzi growth-1. T. cruzi beta-gal in NIH3T3, GalScreen luminescence, 90 h. inhibition, % at 8.35 µM. 72% of 5,600 active. AID 651739;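 active = mean replicate inhibition above about 95% and at least 55% of replicates individually reaching it, limit read from the data; inconclusive = only one of the two criteria is met; inactive = neither criterion is met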
T cruzi growth-3: blocks T. cruzi growth in NIH3T3 host cells; shares compounds with T cruzi growth-1; T. cruzi beta-gal in NIH3T3, GalScreen luminescence, 90 h; inhibition, % at 2.09 µM; 21% of 5,600 active;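 active = mean inhibition above about 95%, with at least 55% of replicates also reaching it, limit read from the data; inconclusive = meets just one of the two conditions; inactive = meets neither condition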
NIH3T3 tox: kills mouse NIH/3T3 fibroblasts; shares compounds with T cruzi growth-1; NIH/3T3 viability, CellTiter-Glo ATP luminescence, 90 h; cytotoxicity (signal decrease), % at 8.35 µM; 14% of 5,600 active;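 active = mean signal decrease across replicates above about 35% based on untreated-well scatter, with enough replicates individually passing, limit read from the data; inconclusive = no rule stated though some were filed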
NIH3T3 tox 2: kills mouse NIH/3T3 fibroblasts; AID 651744; inhibition, % at 24.9 µM; 56% of 5,600 active; shares compounds with T cruzi growth-1; NIH/3T3 viability, CellTiter-Glo ATP luminescence, 90 h;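 active = mean loss of cell viability signal at or above a set limit, and enough replicates individually reaching it; inconclusive = meets only the mean limit or only the replicate share; inactive = meets neither condition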
Large screens that a line does not name were inactive (follow-up assays come after a bar, where shown). Rows were chosen to be rich in hits. Some 6.7% of all compounds tested hit in one or more screens of this group.

COc1ccc(S(=O)(=O)N(C)C[C@@H]2OCCCC[C@H](C)Oc3ccc(NC(=O)Nc4ccccc4)cc3C(=O)N([C@H](C)CO)C[C@@H]2C)cc1	T cruzi growth-1 110.4 | T cruzi growth-2 106.2 | T cruzi growth-3 inactive | NIH3T3 tox inactive | NIH3T3 tox 2 inactive
C[C@@H]1CN([C@@H](C)CO)C(=O)Cc2cc(NC(=O)c3ccncc3)ccc2O[C@H]1CN(C)Cc1ccc(Oc2ccccc2)cc1	T cruzi growth-1 104.9 | T cruzi growth-2 104.8 | T cruzi growth-3 inactive | NIH3T3 tox inactive | NIH3T3 tox 2 102.8
C[C@H]1CCCCO[C@@H](CN(C)Cc2ccc(C(F)(F)F)cc2)[C@@H](C)CN([C@@H](C)CO)C(=O)c2cc(NS(=O)(=O)c3ccc(Cl)cc3)ccc2O1	none
C[C@H](NC(=O)C[C@H]1CC[C@@H](NC(=O)Nc2ccc3c(c2)OCO3)[C@@H](CO)O1)c1ccccc1	none (no result: C diff growth)
O=C(C[C@H]1C[C@@H]2c3cc(NC(=O)c4cccnc4)ccc3O[C@@H]2[C@@H](CO)O1)NC1CCCC1	none (no result: T cruzi growth-1)
O=C(NC[C@H]1N[C@H](CO)[C@@H]1c1ccc(C2=CCCCC2)cc1)c1ccccc1	none
C[C@H](NC(=O)C[C@@H]1CC[C@@H]2[C@H](COC[C@H](O)CN2Cc2ccc(C(F)(F)F)cc2)O1)c1ccccc1	T cruzi growth-1 168 | T cruzi growth-2 inactive | T cruzi growth-3 inactive | NIH3T3 tox inactive | NIH3T3 tox 2 inactive
C[C@@H]1CCCCO[C@@H](CN(C)C(=O)Nc2ccc(C(F)(F)F)cc2)[C@H](C)CN([C@@H](C)CO)C(=O)c2cc(NC(=O)Nc3ccc(F)cc3)ccc2O1	T cruzi growth-1 105.8 | T cruzi growth-2 101.1 | T cruzi growth-3 102.8 | NIH3T3 tox inactive | NIH3T3 tox 2 inactive
COc1ccc(NC(=O)N2CCCCN3[C@H](CO)[C@@H](c4ccc(-c5ccccc5C)cc4)[C@H]3C2)cc1	T cruzi growth-1 109 | T cruzi growth-2 103 | T cruzi growth-3 inactive | NIH3T3 tox 40 | NIH3T3 tox 2 103
C[C@@H]1CCCCO[C@@H](CN(C)S(=O)(=O)c2ccccc2)[C@H](C)CN([C@H](C)CO)C(=O)c2cc(NC(=O)Nc3ccc(F)cc3)ccc2O1	T cruzi growth-1 99 | T cruzi growth-2 108 | T cruzi growth-3 inactive | NIH3T3 tox inactive | NIH3T3 tox 2 inactive
Cn1cnc(S(=O)(=O)N2C[C@H](O)COC[C@@H]3O[C@@H](CC(=O)NCc4ccc(F)cc4)CC[C@H]32)c1	none (no result: C diff growth)
COc1cccc(C#Cc2ccc3c(c2)O[C@H](CN(C)S(=O)(=O)c2ccccc2F)[C@@H](C)CN([C@@H](C)CO)S3(=O)=O)c1	T cruzi growth-1 118.1 | T cruzi growth-2 111.0 | T cruzi growth-3 116.0 | NIH3T3 tox 38.4 | NIH3T3 tox 2 27.4
C[C@H]1CN([C@@H](C)CO)C(=O)c2cc(NC(=O)Nc3ccc4c(c3)OCO4)ccc2O[C@H]1CN(C)Cc1ccc(Cl)c(Cl)c1	none (no result: C diff growth)
Cc1ccc(S(=O)(=O)Nc2ccc3c(c2)CC(=O)N([C@H](C)CO)C[C@H](C)[C@H](CN(C)Cc2ccc4c(c2)OCO4)O3)cc1	none
COc1cccc(-c2ccc3c(c2)O[C@H](CN(C)Cc2cccnc2)[C@@H](C)CN([C@@H](C)CO)S3(=O)=O)c1	T cruzi growth-1 119 | T cruzi growth-2 105 | T cruzi growth-3 106 | NIH3T3 tox inconclusive | NIH3T3 tox 2 60
Cc1ccc(-c2ccc([C@@H]3[C@@H](CO)N4CCCCN(C(=O)Nc5cccc(F)c5)C[C@@H]34)cc2)cc1	T cruzi growth-1 105 | T cruzi growth-2 inactive | T cruzi growth-3 inconclusive | NIH3T3 tox 69 | NIH3T3 tox 2 105
O=C(Cc1ccncc1)NCC[C@H]1CC[C@H](NS(=O)(=O)c2ccccc2Cl)[C@H](CO)O1	none (no result: C diff growth)
CCCC#Cc1ccc([C@H]2[C@H](CO)N3CCCCN(Cc4ccncc4)C[C@@H]23)cc1	T cruzi growth-1 106.7 | T cruzi growth-2 99.9 | T cruzi growth-3 inactive | NIH3T3 tox inactive | NIH3T3 tox 2 85.9
O=C(C[C@@H]1CC[C@H](NC(=O)c2ccncc2)[C@H](CO)O1)Nc1ccc(-c2ccccc2)cc1	none (no result: T cruzi growth-1)
C[C@@H]1CN([C@@H](C)CO)C(=O)c2cc(NS(=O)(=O)c3cn(C)cn3)ccc2O[C@@H]1CN(C)C(=O)Nc1ccc(F)cc1	none (no result: C diff growth)
COc1ccc2c3c(n(C)c2c1)[C@H](CO)N(Cc1ccccc1)CC31CN(C)C1	none (no result: T cruzi growth-1)
C[C@@H]1CN([C@@H](C)CO)C(=O)Cc2cc(NC(=O)Nc3ccc(F)cc3)ccc2O[C@H]1CN(C)C(=O)Nc1ccc2c(c1)OCO2	none
C[C@@H]1CN([C@H](C)CO)C(=O)c2cc(Br)cnc2O[C@H]1CN(C)Cc1ccncc1	none
C[C@@H]1CCCCO[C@@H](CN(C)S(=O)(=O)c2ccccc2)[C@H](C)CN([C@@H](C)CO)C(=O)c2cc(NC(=O)Nc3ccccc3)ccc2O1	none (no result: C diff growth)
COc1ccc(C#Cc2cnc3c(c2)C(=O)N([C@H](C)CO)C[C@H](C)[C@H](CN(C)Cc2ccccc2)O3)cc1OC	none
CC(C)NC(=O)N1CC2(C1)[C@H](c1ccccc1)[C@H](CO)N2C(=O)C1CCCC1	none (no result: T cruzi growth-1)
Cc1noc(C)c1S(=O)(=O)Nc1ccc2c(c1)C(=O)N([C@@H](C)CO)C[C@@H](C)[C@@H](CN(C)C(=O)NC1CCCCC1)OCCCC[C@@H](C)O2	none
C[C@@H]1CN([C@@H](C)CO)S(=O)(=O)c2ccc(-c3cccnc3)cc2O[C@@H]1CN(C)C(=O)C1CC1	none (no result: C diff growth)
C[C@@H](NC(=O)C[C@H]1CC[C@H]2[C@@H](COC[C@H](O)CN2Cc2ccc(C(F)(F)F)cc2)O1)c1ccccc1	none
COc1cccc(S(=O)(=O)N(C)C[C@@H]2Oc3ncc(C#Cc4cccc(F)c4)cc3C(=O)N([C@H](C)CO)C[C@@H]2C)c1	T cruzi growth-1 110 | T cruzi growth-2 102 | T cruzi growth-3 inactive | NIH3T3 tox inactive | NIH3T3 tox 2 33
CCNC(=O)C[C@@H]1CC[C@@H]2[C@H](COC[C@@H](O)CN2C(=O)c2cc(Cl)cc(Cl)c2)O1	none (no result: T cruzi growth-1)
COc1ccc(NC(=O)N(C)C[C@H]2OCCCC[C@@H](C)Oc3ccc(NC(=O)Nc4ccc(F)cc4)cc3C(=O)N([C@@H](C)CO)C[C@H]2C)cc1	none
O=C(C[C@@H]1CC[C@@H]2[C@H](COC[C@H](O)CN2Cc2cccc(C(F)(F)F)c2)O1)NCCc1ccccc1	none (no result: C diff growth)
COC(=O)C[C@H]1CC[C@H]2[C@@H](COc3ccc(NC(=O)Nc4ccccc4C)cc3C(=O)N2C)O1	none
CN(C)C(=O)c1cccc(-c2ccc3c(c2)[C@@H]2[C@@H](CCN2C(=O)c2ccc4c(c2)OCO4)[C@@H](CO)N3)c1	none

Screens from PubChem.
